Bioassay records as filed in PubChem BioAssay.
WT yeast gro inh: growth inhibition of WT yeast, mitochondrial fusion screen. mitochondrial fusion phenotypic screen, WT strain. inhibition, % at 10 µM. 190,000 tested, 2.1% active; in the data active = inhibition above about 58%; tested in S. cerevisiae
Autophagy mod: autophagy modulation, high-content screen. 190,000 tested, 0.98% active. MEF GFP-LC3 puncta imaging; test concentration mostly 10 µM. calls only at 10 µM (by protocol);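 active = percentage of spot-positive cells more than 3 SD above its plate mean, without a fluorescence outlier flag or 80% toxicity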
Insulin prom up: MIN6 insulin promoter up-regulation. MIN6 insulin promoter-GFP reporter, high-content imaging; stronger effect = higher value. z-score at 5 µM. 190,000 tested, 0.3% active. AID 1625;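 active = z-score above 3 at 5 µM with at least 500 cells counted in the well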
L major viab: Leishmania major promastigote growth inhibition. Leishmania major promastigotes, resazurin fluorescence viability. inhibition, % at 10 µM. 200,000 tested, 9% active. AID 1063; in the data active = inhibition above about 50%;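 also: promastigotes grown with compound for 44 hours at 28 °C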
Insulin prom inh: TRM-6 insulin promoter activity inhibition; TRM-6 cells (human fetal islet line), insulin promoter-eGFP reporter, imaging; reporter expression induced with tamoxifen; inhibition, % at 2 µM; 130,000 tested, 0.9% active; AID 1273;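 active = inhibition above the mean plus 3 SD, with well images judged a real hit on visual review, cut at about 60% in these data, passing the limit was not always enough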
A number is an active result. This is a sample that favours compounds with a hit; in the whole collection about 11% have one here.

CCOC(=O)C1CCN(CCC(=O)Nc2ccccc2Cl)CC1 was read as WT yeast gro inh inactive, Autophagy mod inactive, Insulin prom up inactive, L major viab 78 and Insulin prom inh inactive.
Screening OC(CN1CCN(Cc2ccccc2)CC1)Cn1c2ccccc2c2ccccc21 (stereo not given) returned WT yeast gro inh inactive, Autophagy mod inactive, Insulin prom up inactive, L major viab 80.6 and Insulin prom inh inactive.
`CCOC(=O)NC(c1ccc(C(C)C)cc1)C(Cl)(Cl)Cl` (stereo not given) gave WT yeast gro inh 69, Autophagy mod inactive, Insulin prom up inactive and L major viab inactive.
`O=C(Cn1c(CO)nc2ccccc21)NC1CCCCCC1` gave WT yeast gro inh inactive, Autophagy mod inactive, Insulin prom up inactive, L major viab inactive and Insulin prom inh inactive.
Clc1ccc(C(c2nnnn2C2CCCC2)N2CCN(Cc3ccncc3)CC2)cc1 (stereo not given) was read as WT yeast gro inh inactive, Autophagy mod inactive, L major viab 88 and Insulin prom inh inactive.
`Cc1ccc(NC(=O)/C=C/c2ccc([N+](=O)[O-])s2)cc1` gave WT yeast gro inh inactive, Autophagy mod inactive, Insulin prom up 17, L major viab 97 and Insulin prom inh inactive.
CCC(C)NCCOCCOc1ccc(C)cc1OC (stereo not given) was read as WT yeast gro inh inactive, Autophagy mod inactive, Insulin prom up inactive, L major viab inactive and Insulin prom inh inactive.
`COc1ccc(C(=O)N(Cc2nc(-c3ccc(C)cc3)no2)C2CCCCC2)cc1OC` gave WT yeast gro inh 65, Autophagy mod inactive, Insulin prom up inactive and L major viab inactive.
CC(C)CCn1c(N2CCN(c3cccc(Cl)c3)CC2)nc2c1c(=O)[nH]c(=O)n2C was read as WT yeast gro inh 62, Autophagy mod inactive, Insulin prom up inactive and L major viab inactive.
Cc1ccc(NCc2n[nH]c(=S)n2Cc2ccccc2)cc1Cl was read as WT yeast gro inh 67, Autophagy mod inactive and L major viab inactive.
Screening CC(C)Cn1c(=O)c(C(=O)Nc2ccccc2S(N)(=O)=O)c(O)c2ccccc21 returned WT yeast gro inh 73, Autophagy mod inactive, Insulin prom up inactive, L major viab inactive and Insulin prom inh inactive.
`O=C(CSc1nc2ccccc2c(=O)n1CCCN1CCOCC1)Nc1cccc(S(=O)(=O)N2CCCCCC2)c1` gave WT yeast gro inh inactive, Autophagy mod inactive, Insulin prom up inactive, L major viab 73.8 and Insulin prom inh inactive.
For O=C(c1ccc(F)cc1Cl)N(c1ccccn1)C1CCCCC1 the results were WT yeast gro inh inactive, Autophagy mod inactive, Insulin prom up inactive and L major viab inactive.
For COc1ccc(OC)c(NC(=S)N(CCc2c(C)[nH]c3ccc(C)cc23)Cc2cccs2)c1 the results were WT yeast gro inh inactive, Autophagy mod inactive, Insulin prom up inactive, L major viab 84 and Insulin prom inh inactive.
Screening COc1ccc(-c2cc(C(F)(F)F)nc(S(=O)(=O)CCCC(=O)Nc3cccnc3Cl)n2)cc1OC returned WT yeast gro inh inactive, Autophagy mod inactive, Insulin prom up inactive, L major viab 81.6 and Insulin prom inh inactive.
`CN(C(=O)COC(=O)/C=C/c1ccc(S(=O)(=O)N2CCc3ccccc32)cc1)C1CCS(=O)(=O)C1` (stereo not given) gave WT yeast gro inh inactive, Autophagy mod inactive, Insulin prom up inactive, L major viab inactive and Insulin prom inh inactive.
O=C(CCCCCN1C(=O)c2ccccc2C1=O)NCc1ccccn1 was read as WT yeast gro inh inactive, Autophagy mod inactive and L major viab inactive.
CCN(/C=N/S(=O)(=O)c1ccc(Cl)cc1)CC was read as WT yeast gro inh inactive, Autophagy mod inactive, Insulin prom up inactive and L major viab inactive.
For COc1ccc(-c2nn(-c3ccccc3)cc2/C=N/Nc2ccc3ccccc3n2)cc1OC the results were WT yeast gro inh inactive, Autophagy mod inactive, Insulin prom up inactive, L major viab 51 and Insulin prom inh inactive.
Screening C=CCNc1cc(N2CCCC2)ccc1[N+](=O)[O-] returned WT yeast gro inh inactive, Autophagy mod inactive, Insulin prom up inactive and L major viab inactive.
`CC(=O)c1ccc(N2CCN(C(=O)C3CCC3)CC2)cc1` gave WT yeast gro inh inactive, Autophagy mod active, Insulin prom up inactive, L major viab inactive and Insulin prom inh inactive.
COc1cccc(NC(=O)/C=C/c2ccccc2[N+](=O)[O-])c1 was read as WT yeast gro inh inactive, Autophagy mod inactive, Insulin prom up inactive, L major viab inactive and Insulin prom inh inactive.
`CCc1nnc(NC(=O)CCC(=O)N2CCN(Cc3ccccc3)CC2)s1` gave WT yeast gro inh inactive, Autophagy mod inactive, Insulin prom up inactive, L major viab inactive and Insulin prom inh inactive.
COCCC(=O)N1CCc2c([nH]c3ccccc23)C1C(C)(C)C (stereo not given) was read as WT yeast gro inh inactive, Autophagy mod inactive, Insulin prom up inactive and L major viab inactive.
`Cc1ccc(CCNC(=O)c2ccc(CS(=O)(=O)Cc3ccccc3F)o2)cc1` gave WT yeast gro inh inactive, Autophagy mod inactive, L major viab 75 and Insulin prom inh inactive.
Screening O=C(NC1CCCC1)c1n[nH]c2ccccc12 returned WT yeast gro inh inactive, Autophagy mod inactive, Insulin prom up inactive and L major viab inactive.
